Key:
Experiment in all cases: DAPPL (digital affinity profiling via proximity ligation, sequencing); 10 mM Tris-HCl pH 7.5, 50 mM NaCl, 1 mM DTT, 4% glycerol, room temperature, 30 min; GST-TFs on glutathione beads, 16-mer random dsDNA library, 0.1% formaldehyde crosslink after washing; high values mean tight binding
FLI1 = biological target: T1, FLI1 (Homo sapiens, UniProt Q01543 1-452); conditions: protein: recombinant; tags: N-terminal GST; dsDNA, one strand shown
T1 sequence: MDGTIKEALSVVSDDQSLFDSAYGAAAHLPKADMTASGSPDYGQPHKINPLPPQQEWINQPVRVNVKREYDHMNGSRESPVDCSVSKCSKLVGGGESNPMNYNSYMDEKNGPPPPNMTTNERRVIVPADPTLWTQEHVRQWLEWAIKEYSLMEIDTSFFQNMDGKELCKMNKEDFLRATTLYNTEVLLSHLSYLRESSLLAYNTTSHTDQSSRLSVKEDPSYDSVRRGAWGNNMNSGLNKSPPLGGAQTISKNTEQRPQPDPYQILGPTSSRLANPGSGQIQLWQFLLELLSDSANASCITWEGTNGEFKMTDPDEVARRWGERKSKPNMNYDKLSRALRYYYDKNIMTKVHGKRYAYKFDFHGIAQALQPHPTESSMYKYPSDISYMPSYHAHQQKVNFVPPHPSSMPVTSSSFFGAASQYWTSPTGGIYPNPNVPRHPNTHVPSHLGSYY
Procedure, shortened: (§1)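 In yeast, human transcription factors were expressed with a GST fusion, then pulled down on glutathione beads and given DNA barcodes. Pooled with a tag-only sample, they were exposed to 200 nmole of a 16-mer random double-stranded DNA library (Tris/NaCl/DTT/glycerol buffer, room temperature, 30 min), washed, crosslinked with 0.1% formaldehyde, proximity-ligated using BsaI/T4 ligase for 1 h at 37 °C, PCR-amplified and read on an Illumina NextSeq500. Each hexamer's frequency of reads for a factor, divided by the matching frequency for the tag-only sample, gives the binding signal.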

ELK1 = biological target: T2, ELK1 (Homo sapiens, UniProt P19419 1-428); conditions: protein: recombinant; tags: N-terminal GST; dsDNA, one strand shown
T2 sequence: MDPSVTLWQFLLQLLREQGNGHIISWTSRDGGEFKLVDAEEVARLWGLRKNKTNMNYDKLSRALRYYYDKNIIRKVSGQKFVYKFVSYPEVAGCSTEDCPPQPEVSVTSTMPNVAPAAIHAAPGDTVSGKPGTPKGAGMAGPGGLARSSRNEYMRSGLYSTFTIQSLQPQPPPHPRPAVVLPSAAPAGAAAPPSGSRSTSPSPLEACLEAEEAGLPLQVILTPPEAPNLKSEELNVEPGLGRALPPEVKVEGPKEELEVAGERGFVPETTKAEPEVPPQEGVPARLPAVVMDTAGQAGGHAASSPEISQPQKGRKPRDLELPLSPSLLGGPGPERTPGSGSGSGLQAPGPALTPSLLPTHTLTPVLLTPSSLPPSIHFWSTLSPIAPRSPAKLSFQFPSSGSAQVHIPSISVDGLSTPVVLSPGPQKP
Procedure, shortened: as §1

GABPA = biological target: T3, GABPA (Homo sapiens, UniProt Q06546 1-454); conditions: protein: recombinant; tags: N-terminal GST; dsDNA, one strand shown
T3 sequence: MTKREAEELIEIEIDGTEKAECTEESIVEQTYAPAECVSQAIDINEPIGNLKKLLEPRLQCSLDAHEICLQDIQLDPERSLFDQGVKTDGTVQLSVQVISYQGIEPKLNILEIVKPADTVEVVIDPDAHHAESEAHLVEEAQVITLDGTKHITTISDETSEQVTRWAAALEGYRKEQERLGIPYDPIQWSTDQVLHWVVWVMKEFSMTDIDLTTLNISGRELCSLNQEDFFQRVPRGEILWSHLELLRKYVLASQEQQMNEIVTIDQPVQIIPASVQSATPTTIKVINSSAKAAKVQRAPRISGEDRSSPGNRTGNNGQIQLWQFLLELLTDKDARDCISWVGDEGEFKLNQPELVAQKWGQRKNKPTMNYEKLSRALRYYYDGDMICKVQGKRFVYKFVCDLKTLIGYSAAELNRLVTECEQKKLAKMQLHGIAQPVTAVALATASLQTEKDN
Procedure, shortened: as §1

ERG = biological target: T4, ERG (Homo sapiens, UniProt P11308 1-479); conditions: protein: recombinant; tags: N-terminal GST; dsDNA, one strand shown
T4 sequence: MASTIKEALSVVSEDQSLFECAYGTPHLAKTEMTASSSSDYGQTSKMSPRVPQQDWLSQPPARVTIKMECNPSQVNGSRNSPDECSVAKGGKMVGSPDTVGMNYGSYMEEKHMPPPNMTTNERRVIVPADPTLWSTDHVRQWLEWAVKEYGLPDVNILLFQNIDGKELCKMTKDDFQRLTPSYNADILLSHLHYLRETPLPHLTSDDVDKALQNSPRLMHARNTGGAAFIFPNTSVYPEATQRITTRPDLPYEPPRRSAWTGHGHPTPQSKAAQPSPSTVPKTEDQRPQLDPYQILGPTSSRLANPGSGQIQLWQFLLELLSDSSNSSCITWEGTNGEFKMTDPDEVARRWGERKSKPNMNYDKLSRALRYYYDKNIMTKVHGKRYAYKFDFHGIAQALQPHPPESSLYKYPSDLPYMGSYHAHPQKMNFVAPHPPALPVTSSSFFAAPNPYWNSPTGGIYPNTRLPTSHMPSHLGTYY
Procedure, shortened: as §1

ELF1 = ELF1 (Homo sapiens, UniProt P32519 1-619); conditions: protein: recombinant; tags: N-terminal GST; dsDNA, one strand shown
Procedure, shortened: as §1

EHF = biological target: T5, EHF (Homo sapiens, UniProt Q9NZC4 1-300); conditions: protein: recombinant; tags: N-terminal GST; dsDNA, one strand shown
T5 sequence: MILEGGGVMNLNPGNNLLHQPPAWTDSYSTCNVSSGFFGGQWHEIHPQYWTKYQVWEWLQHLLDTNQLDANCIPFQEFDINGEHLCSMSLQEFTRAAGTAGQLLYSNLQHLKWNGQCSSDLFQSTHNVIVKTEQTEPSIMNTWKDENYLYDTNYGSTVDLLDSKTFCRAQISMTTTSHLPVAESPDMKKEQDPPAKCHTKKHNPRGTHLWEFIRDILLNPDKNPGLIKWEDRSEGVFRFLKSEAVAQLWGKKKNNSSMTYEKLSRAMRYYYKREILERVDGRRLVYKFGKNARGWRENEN
Procedure, shortened: as §1

SPI1 = SPI1 (Homo sapiens, UniProt P17947 1-270); conditions: protein: recombinant; tags: N-terminal GST; dsDNA, one strand shown
Procedure, shortened: as §1

SPIB = SPIB (Homo sapiens, UniProt Q01892 1-262); conditions: protein: recombinant; tags: N-terminal GST; dsDNA, one strand shown
Procedure, shortened: as §1

ELK3 = biological target: T6, ELK3 (Homo sapiens, UniProt P41970 1-407); conditions: protein: recombinant; tags: N-terminal GST; dsDNA, one strand shown
T6 sequence: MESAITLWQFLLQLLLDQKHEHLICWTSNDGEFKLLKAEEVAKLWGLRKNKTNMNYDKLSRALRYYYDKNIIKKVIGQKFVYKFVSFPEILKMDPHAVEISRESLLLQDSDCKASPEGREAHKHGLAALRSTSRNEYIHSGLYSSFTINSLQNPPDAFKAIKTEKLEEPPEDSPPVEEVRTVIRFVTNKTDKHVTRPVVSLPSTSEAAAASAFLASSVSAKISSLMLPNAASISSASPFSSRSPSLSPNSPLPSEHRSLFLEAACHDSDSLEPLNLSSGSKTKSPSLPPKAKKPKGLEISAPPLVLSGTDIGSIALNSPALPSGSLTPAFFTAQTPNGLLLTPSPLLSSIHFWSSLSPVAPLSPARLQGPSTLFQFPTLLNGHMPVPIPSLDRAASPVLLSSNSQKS
Procedure, shortened: as §1

FEV = biological target: T7, FEV (Homo sapiens, UniProt Q99581 1-238); conditions: protein: recombinant; tags: N-terminal GST; dsDNA, one strand shown
T7 sequence: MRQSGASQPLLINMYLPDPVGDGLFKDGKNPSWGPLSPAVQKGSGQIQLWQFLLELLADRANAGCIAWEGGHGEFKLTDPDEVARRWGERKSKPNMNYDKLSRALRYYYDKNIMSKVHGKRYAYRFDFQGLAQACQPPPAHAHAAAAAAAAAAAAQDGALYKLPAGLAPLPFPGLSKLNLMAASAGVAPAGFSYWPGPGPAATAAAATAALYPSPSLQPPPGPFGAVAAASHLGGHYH
Procedure, shortened: as §1

ETV5 = ETV5 (Homo sapiens, UniProt P41161 1-510); conditions: protein: recombinant; tags: N-terminal GST; dsDNA, one strand shown
Procedure, shortened: as §1

HSF1 = HSF1 (Homo sapiens, UniProt Q00613 1-529); conditions: protein: recombinant; tags: N-terminal GST; chain copies: 3; dsDNA, one strand shown
Procedure, shortened: as §1

SPIC = biological target: T8, SPIC (Homo sapiens, UniProt Q8N5J4 1-248); conditions: protein: recombinant; tags: N-terminal GST; dsDNA, one strand shown
T8 sequence: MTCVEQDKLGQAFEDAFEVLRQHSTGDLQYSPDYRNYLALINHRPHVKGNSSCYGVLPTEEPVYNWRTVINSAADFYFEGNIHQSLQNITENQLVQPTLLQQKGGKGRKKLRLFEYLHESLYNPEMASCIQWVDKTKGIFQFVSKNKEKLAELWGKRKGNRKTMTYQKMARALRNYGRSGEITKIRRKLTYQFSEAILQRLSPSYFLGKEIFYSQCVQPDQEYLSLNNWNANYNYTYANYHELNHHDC
Procedure, shortened: as §1

ELF4 = ELF4 (Homo sapiens, UniProt Q99607 1-663); conditions: protein: recombinant; tags: N-terminal GST; dsDNA, one strand shown
Procedure, shortened: as §1

ELK4 = biological target: T9, ELK4 (Homo sapiens, UniProt P28324-2 1-405); conditions: protein: recombinant; tags: N-terminal GST; dsDNA, one strand shown
T9 sequence: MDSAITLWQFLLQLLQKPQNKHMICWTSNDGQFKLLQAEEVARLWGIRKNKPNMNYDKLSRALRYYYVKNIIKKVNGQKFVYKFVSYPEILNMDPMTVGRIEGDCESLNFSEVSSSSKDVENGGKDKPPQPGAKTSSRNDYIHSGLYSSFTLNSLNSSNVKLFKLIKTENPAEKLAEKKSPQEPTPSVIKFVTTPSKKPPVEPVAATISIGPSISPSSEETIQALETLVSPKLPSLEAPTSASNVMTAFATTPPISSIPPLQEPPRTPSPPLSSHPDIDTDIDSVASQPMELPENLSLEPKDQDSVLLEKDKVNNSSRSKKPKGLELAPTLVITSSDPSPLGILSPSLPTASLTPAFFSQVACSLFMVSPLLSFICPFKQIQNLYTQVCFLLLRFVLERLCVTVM
Procedure, shortened: as §1

ETV2 = biological target: T10, ETV2 (Homo sapiens, UniProt O00321 1-342); conditions: protein: recombinant; tags: N-terminal GST; dsDNA, one strand shown
T10 sequence: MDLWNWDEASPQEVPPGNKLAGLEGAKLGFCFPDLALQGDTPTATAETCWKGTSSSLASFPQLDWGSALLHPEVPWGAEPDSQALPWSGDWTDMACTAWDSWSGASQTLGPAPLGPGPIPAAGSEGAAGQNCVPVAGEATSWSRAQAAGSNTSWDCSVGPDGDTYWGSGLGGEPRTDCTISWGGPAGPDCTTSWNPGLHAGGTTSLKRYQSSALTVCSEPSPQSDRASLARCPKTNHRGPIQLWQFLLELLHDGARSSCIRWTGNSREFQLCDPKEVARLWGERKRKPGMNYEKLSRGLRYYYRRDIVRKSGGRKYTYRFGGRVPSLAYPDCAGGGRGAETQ
Procedure, shortened: as §1

ELF3 = biological target: T11, ELF3 (Homo sapiens, UniProt P78545 1-371); conditions: protein: recombinant; tags: N-terminal GST; dsDNA, one strand shown
T11 sequence: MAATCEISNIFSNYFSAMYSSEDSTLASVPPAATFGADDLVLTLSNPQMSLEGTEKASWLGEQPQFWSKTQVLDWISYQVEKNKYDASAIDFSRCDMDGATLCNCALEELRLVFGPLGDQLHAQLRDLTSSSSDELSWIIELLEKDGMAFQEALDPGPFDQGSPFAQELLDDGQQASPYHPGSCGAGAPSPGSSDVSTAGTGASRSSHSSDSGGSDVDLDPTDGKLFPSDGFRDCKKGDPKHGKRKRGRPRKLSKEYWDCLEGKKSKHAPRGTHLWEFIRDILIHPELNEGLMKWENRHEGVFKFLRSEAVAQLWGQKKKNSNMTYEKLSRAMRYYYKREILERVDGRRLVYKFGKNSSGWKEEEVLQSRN
Procedure, shortened: as §1

CRX = CRX (Homo sapiens, UniProt O43186 1-299); conditions: protein: recombinant; tags: N-terminal GST; dsDNA, one strand shown
Procedure, shortened: as §1

ETV1 = ETV1 (Homo sapiens, UniProt P50549 1-477); conditions: protein: recombinant; tags: N-terminal GST; dsDNA, one strand shown
Procedure, shortened: as §1

ETV1, sequence (P50549 whole entry): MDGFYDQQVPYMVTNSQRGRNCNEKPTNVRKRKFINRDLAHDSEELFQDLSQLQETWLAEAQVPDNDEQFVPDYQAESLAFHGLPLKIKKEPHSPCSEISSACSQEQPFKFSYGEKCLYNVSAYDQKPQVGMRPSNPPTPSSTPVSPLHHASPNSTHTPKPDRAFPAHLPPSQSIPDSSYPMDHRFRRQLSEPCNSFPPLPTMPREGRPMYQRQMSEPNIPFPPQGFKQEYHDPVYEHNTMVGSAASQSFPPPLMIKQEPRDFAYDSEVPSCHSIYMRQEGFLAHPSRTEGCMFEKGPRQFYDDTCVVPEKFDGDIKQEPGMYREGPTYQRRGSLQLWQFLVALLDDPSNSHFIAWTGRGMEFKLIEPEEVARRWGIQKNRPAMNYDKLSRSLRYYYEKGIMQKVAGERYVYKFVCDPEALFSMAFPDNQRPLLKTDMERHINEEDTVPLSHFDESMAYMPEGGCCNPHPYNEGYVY
ELF4, sequence (Q99607 whole entry): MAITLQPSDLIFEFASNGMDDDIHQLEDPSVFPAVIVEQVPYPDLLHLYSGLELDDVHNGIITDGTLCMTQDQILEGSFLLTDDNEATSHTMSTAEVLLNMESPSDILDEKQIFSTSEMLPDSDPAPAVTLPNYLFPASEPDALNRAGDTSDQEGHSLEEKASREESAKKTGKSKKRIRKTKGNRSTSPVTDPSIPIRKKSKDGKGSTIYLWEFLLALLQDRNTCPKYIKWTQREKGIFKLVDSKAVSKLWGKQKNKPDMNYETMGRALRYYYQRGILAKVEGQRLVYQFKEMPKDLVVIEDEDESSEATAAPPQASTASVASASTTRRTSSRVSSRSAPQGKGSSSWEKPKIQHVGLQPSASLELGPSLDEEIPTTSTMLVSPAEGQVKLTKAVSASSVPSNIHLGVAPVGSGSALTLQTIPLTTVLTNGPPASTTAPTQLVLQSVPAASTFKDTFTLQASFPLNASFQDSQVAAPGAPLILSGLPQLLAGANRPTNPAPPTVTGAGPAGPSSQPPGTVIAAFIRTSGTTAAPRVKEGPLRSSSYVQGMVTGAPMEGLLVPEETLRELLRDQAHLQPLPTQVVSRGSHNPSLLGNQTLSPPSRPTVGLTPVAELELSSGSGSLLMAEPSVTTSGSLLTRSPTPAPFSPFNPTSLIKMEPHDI
ETV5, sequence (P41161 whole entry): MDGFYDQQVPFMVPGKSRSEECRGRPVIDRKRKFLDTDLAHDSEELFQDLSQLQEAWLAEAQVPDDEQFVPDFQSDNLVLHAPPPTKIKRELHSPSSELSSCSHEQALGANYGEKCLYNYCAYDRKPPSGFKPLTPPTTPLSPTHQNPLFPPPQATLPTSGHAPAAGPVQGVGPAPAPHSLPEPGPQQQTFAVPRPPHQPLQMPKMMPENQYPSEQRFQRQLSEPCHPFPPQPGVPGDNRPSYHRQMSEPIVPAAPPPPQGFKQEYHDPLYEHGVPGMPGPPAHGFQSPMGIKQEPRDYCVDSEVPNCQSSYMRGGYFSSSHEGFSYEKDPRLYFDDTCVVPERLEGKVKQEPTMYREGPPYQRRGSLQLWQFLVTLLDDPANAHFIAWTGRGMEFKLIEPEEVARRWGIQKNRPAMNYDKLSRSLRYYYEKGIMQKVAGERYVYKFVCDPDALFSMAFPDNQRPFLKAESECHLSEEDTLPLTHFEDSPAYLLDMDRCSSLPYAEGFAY
HSF1, sequence (Q00613 whole entry): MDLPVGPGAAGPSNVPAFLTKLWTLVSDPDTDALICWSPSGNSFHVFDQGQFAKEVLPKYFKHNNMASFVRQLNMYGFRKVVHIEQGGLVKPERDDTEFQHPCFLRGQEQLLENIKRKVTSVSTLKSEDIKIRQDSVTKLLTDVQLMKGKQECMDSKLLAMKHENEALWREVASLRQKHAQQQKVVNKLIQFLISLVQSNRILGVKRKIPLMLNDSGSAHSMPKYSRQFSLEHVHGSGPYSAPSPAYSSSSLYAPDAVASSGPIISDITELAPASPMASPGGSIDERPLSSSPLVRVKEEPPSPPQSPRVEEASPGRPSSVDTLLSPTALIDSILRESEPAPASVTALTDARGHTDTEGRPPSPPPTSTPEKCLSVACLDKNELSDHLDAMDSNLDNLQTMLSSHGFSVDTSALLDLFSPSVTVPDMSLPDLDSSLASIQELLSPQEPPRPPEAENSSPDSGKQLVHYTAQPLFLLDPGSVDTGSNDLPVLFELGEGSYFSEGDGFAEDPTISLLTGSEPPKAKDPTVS
CRX, sequence (O43186 whole entry): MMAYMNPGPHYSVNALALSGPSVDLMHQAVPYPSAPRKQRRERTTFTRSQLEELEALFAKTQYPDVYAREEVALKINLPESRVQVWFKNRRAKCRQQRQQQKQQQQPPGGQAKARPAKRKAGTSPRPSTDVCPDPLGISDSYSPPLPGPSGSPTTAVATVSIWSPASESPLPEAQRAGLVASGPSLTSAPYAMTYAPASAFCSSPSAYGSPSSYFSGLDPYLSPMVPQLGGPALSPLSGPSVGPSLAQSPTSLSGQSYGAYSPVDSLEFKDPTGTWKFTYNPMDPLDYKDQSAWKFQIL
SPIB, sequence (Q01892 whole entry): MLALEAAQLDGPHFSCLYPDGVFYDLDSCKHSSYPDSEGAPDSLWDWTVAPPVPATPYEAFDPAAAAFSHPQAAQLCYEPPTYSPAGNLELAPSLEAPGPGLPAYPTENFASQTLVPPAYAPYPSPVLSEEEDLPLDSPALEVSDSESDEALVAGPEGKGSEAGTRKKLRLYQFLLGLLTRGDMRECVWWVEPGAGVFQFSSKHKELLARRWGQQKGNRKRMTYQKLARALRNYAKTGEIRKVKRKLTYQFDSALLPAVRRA
ELF1, sequence (P32519 whole entry): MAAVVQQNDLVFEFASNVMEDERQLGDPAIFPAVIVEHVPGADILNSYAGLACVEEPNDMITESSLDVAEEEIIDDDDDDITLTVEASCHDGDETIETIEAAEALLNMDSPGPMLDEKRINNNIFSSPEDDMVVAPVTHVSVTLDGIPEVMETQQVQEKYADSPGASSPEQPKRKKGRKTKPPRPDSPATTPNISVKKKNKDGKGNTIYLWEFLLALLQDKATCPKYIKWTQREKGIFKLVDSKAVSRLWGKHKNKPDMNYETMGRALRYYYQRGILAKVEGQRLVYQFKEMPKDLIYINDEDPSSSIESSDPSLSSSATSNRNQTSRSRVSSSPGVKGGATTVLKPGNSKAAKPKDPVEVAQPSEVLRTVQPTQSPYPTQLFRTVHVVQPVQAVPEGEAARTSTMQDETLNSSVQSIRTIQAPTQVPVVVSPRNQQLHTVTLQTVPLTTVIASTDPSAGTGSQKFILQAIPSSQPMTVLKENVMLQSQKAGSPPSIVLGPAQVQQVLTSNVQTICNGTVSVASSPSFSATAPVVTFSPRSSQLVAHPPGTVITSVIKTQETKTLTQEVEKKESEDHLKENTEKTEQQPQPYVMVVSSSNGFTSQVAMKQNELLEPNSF

With CTTTGA the binding signal (FLI1) was 1.29 fold enrichment (6-mer frequency, TF over GST control), the binding signal (ELK1) was 1.22 fold enrichment (6-mer frequency, TF over GST control) and the binding signal (GABPA) was 1.26 fold enrichment (6-mer frequency, TF over GST control). The binding signal (ERG) was 1.26 fold enrichment (6-mer frequency, TF over GST control), the binding signal (ELF1) was 1.26 fold enrichment (6-mer frequency, TF over GST control) and the binding signal (EHF) was 1.16 fold enrichment (6-mer frequency, TF over GST control). The binding signal (SPI1) was 1.21 fold enrichment (6-mer frequency, TF over GST control), the binding signal (SPIB) was 1.24 fold enrichment (6-mer frequency, TF over GST control) and the binding signal (ELK3) was 1.15 fold enrichment (6-mer frequency, TF over GST control). The binding signal (FEV) was 1.14 fold enrichment (6-mer frequency, TF over GST control), the binding signal (ETV5) was 1.18 fold enrichment (6-mer frequency, TF over GST control) and the binding signal (HSF1) was 1.21 fold enrichment (6-mer frequency, TF over GST control). For the same sequence, the binding signal (SPIC) was 1.4 fold enrichment (6-mer frequency, TF over GST control), the binding signal (ELF4) was 1.24 fold enrichment (6-mer frequency, TF over GST control) and the binding signal (ELK4) was 1.41 fold enrichment (6-mer frequency, TF over GST control). For the same sequence, the binding signal (ETV2) was 1.27 fold enrichment (6-mer frequency, TF over GST control), the binding signal (ELF3) was 1.16 fold enrichment (6-mer frequency, TF over GST control) and the binding signal (CRX) was 1.23 fold enrichment (6-mer frequency, TF over GST control). The binding signal (ETV1) was 1.21 fold enrichment (6-mer frequency, TF over GST control).
